Results on 23 compounds are retold here after PubChem BioAssay AID1347076 (National Center for Advancing Translational Sciences (NCATS), 2019).

The campaign covered roughly 400,000 compounds. About 13,000 (3.2%) were called active. Entries that show only a call come without a potency. Not shown: some 18% with an inconclusive outcome. Calls come from the whole dose curve; as a rule, active = well fitted cell-killing curve with a large enough effect; inconclusive = small, poorly fitted or top-dose-only effect, or effect the other way; inactive = flat fitted curve, though single readings scatter. For the sample, actives were picked, then their nearest neighbours and some compounds at random.
Potency is the fitted concentration of half-maximal effect.

A short description of this test: qHTS assay for MDR1-selective chemotherapeutics: Primary screen using the drug-selected MDR subline cells KB-V1. Note: nearly all actives have a fitted effect of over 60% in size. The conditions noted are these: KB-V1 MDR cells viability, CellTiter-Glo, 72 h; series mostly up to 46.1 µM. The text has this:
A prime difficulty in effectively treating cancer is the development of cellular resistance to multiple structurally unrelated anticancer drugs, a phenomenon known as multidrug resistance (MDR). […] Numerous strategies to overcome P-gp-mediated MDR have been explored, including the design of drugs that evade recognition and efflux, and development of inhibitors to block efflux and restore drug accumulation. […] An alternative approach is to exploit resistance by identifying drugs that target MDR cells over the non-resistant parental cells from which they were selected. […] The development of MDR1-selective agents represents a new strategy for resolving multidrug resistance, as it remains a long-standing clinical challenge for cancer chemotherapy.
Our goal is to identify compounds that selectively kill P-gp-expressing MDR cells. We will identify MDR1-selective compounds by comparing toxicity of compounds in the screening library against parental, drug-naive (KB-3-1) adenocarcinoma cells as well as their drug-selected MDR sub-line (KB-V1). The differential toxicity of compounds against these two cell lines will be used to identify MDR1-selective compounds, whose cytotoxicity is potentiated, rather than diminished, by P-gp expression. This assay will be utilized to conduct a quantitative high-throughput screen (qHTS) in collaboration with the NIH Chemical Genomics Center to identify selective agents, and probe hits arising from the screen will be validated using secondary assays and characterized through a well-established follow-up research program. This screen was run against the entire NCGC library collection of about 400,000 compounds.
NIH Molecular Libraries Probe Production Network [MLPCN]
NIH Chemical Genomics Center [NCGC]
PI: Michael Gottesman, National Cancer Institute, NIH
Briefly, 5 microL of media containing either KB-V1 cells (columns 1-2, 4-48) are dispensed into Greiner white, treated solid-bottom 1536-well assay plates (media-only control is added to column 3). Compounds are then transferred via Kalypsys pin tool equipped with 1536-pin array (10 nL slotted pins, V&P Scientific, San Diego, CA). Following addition of compound, the plates are incubated at 37 degrees C for 72 hours. CellTiter-Glo (2.5 µL/well) is then added, and the plates are read in a ViewLux reader (Perkin-Elmer, clear luminescence filter, 1 second exposure, 1x binning) following a 10 minute incubation. All cells are dispensed in DMEM phenol-red free media containing 10% FBS.
Library plates were screened starting from the lowest and proceeding to the highest concentration. Vehicle-only plates, with DMSO being pin-transferred to columns 5-48, will be inserted uniformly at the beginning and the end of each library in order to monitor and record any shifts in the background, which can be affected by reagent dispensers or loss in enzyme activity over time. Screening data will be corrected, normalized, and concentration-effect relationships will be derived by using publicly-available NCGC, NCATS curve fitting algorithms (http://ncgc.nih.gov/pub/openhts).
For `CCCCCCCCCCCCn1ccc(=N)cc1`, the Potency is 8.2 µM (active).

As to `COC(=O)C(O)(c1ccc(NC(=O)c2ccco2)c(OC)c1)C(F)(F)F` (stereo not drawn), the Potency entry is “inactive”.

Consider `COC(=O)C1=C(c2cc3ccccc3s2)C[C@@H]2CC[C@H]1N2C(=O)NCCO`, for which the Potency entry was “inactive”.

Consider `COc1cc(C(c2c(O)c3ccccc3oc2=O)c2c(C)n(C)n(-c3ccccc3)c2=O)ccc1O` (stereo not drawn), for which the Potency result is “inactive”.

`CCCCn1c(=O)c(C(=O)Nc2ccccc2Cl)c(O)c2ccccc21`: the Potency entry is “inactive”.

Take `CCCCCn1c(=O)c(C(=O)Nc2c(C)n(C)n(-c3ccccc3)c2=O)c(O)c2ccccc21`: the Potency is 2.06 µM (active).

Turning to `CCCCCn1c(=O)c(C(=O)NCc2ccccc2)c(O)c2ccccc21`, the Potency result is “inactive”.

Consider `CCCCCn1c(=O)c(C(=O)NCc2ccccn2)c(O)c2ccccc21`, for which the Potency was 14.6 µM (active).

Consider `O=C(O)c1cc[c]([Sb](=[O])([OH])[OH])cc1[N+](=O)[O-]`, for which the Potency entry is “inactive”.

`Cc1ccc(S(=O)(=O)N(C)c2ccc(C(=O)NCC3(N(C)C)CCCCC3)cc2)cc1`: the Potency entry is “inactive”.

For the compound `Cc1c(Oc2cc(NN3CCCCC3)c([N+](=O)[O-])cc2[N+](=O)[O-])cccc1[N+](=O)[O-]`, the Potency result was “inactive”.

Take `CCC1(CC(C)c2ccccc2)C(=O)NC(=O)NC1=O` (stereo not drawn): the Potency entry is “inactive”.

Regarding `C[N+]1(C)CCOC(O)(c2ccc(-c3ccc(C4(O)C[N+](C)(C)CCO4)cc3)cc2)C1` (stereo not drawn), the Potency entry was “inactive”.

As for `ClC(Cl)(Cl)c1ccccc1`, the Potency entry is “inactive”.

Turning to `COC(=O)C1=C(c2ccc(F)cc2OCc2ccccc2)C[C@@H]2CC[C@H]1N2C(=O)NCc1ccc(Cl)cc1`, the Potency entry was “inactive”.

On to `COC(=O)C1=C(c2ccc(F)cc2OCc2ccccc2)C[C@@H]2CC[C@H]1N2C(=O)NCc1ccc(OC)c(OC)c1`, for which the Potency entry is “inactive”.

Turning to `COC(=O)C1=C(c2ccc(OCc3ccccc3)cc2)C[C@@H]2CC[C@H]1N2C(=O)NCc1ccc(Cl)cc1`, the Potency was 14.6 µM (active).

In the case of `COC(=O)C1=C(c2ccc(F)cc2OCc2ccccc2)C[C@@H]2CC[C@H]1N2C(=O)NCc1ccc2[nH]ccc2c1`, the Potency result was “inactive”.

For the compound `COC(=O)C1=C(c2ccc(-c3ccccc3)c(F)c2)C[C@@H]2CC[C@H]1N2C(=O)NCc1ccc(F)cc1`, the Potency was 20.6 µM (active).

In the case of `COC(=O)C1=C(c2ccc(OCc3ccccc3)cc2)C[C@@H]2CC[C@H]1N2C(=O)NCc1cccc(F)c1`, the Potency is 7.31 µM (active).

With `COC(=O)C1=C(c2ccccc2)C[C@@H]2CC[C@H]1N2C(=O)NCc1ccco1`, the Potency entry was “inactive”.

As to `COC(=O)C1=C(c2ccc(F)cc2OCc2ccccc2)C[C@@H]2CC[C@H]1N2C(=O)NCc1ccc(C(C)(C)C)cc1`, the Potency result was “inactive”.

`COC(=O)C1=C(c2ccccc2OCc2ccccc2)C[C@@H]2CC[C@H]1N2C(=O)NCc1ccc(OC)cc1`: the Potency entry is “inactive”.
